# Measured values taken from the supplement of paper PMC3334620.
# Over roughly 33,000 sequences, “E-score (-0.5 to 0.5)” has its median near -0.053; the highest 2% begin near 0.37. Only a selection was taken, and the highest values are over-represented in it overall.
# Target: Hap1 (UniProt P0CE41)
# Experiment: PBM E-score (8-mer binding enrichment) (E-score (-0.5 to 0.5)); higher = stronger / more preferred TF binding
# Details: protein concentration: 200 nM; construct: GST-DNA-binding domain
# Summary of the method: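 Masliner-normalised scans of fluorescent anti-GST signal were the basis for scoring. That signal came from GST-tagged yeast transcription factors applied at about 100-200 nM to double-stranded universal all-10-mer Agilent arrays on fresh or once-stripped slides. Each ungapped eight-base word, pooled with its reverse complement, received an E-score from the Universal PBM Analysis Suite.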
# UniProt P0CE41, sequence (P0CE41 whole entry): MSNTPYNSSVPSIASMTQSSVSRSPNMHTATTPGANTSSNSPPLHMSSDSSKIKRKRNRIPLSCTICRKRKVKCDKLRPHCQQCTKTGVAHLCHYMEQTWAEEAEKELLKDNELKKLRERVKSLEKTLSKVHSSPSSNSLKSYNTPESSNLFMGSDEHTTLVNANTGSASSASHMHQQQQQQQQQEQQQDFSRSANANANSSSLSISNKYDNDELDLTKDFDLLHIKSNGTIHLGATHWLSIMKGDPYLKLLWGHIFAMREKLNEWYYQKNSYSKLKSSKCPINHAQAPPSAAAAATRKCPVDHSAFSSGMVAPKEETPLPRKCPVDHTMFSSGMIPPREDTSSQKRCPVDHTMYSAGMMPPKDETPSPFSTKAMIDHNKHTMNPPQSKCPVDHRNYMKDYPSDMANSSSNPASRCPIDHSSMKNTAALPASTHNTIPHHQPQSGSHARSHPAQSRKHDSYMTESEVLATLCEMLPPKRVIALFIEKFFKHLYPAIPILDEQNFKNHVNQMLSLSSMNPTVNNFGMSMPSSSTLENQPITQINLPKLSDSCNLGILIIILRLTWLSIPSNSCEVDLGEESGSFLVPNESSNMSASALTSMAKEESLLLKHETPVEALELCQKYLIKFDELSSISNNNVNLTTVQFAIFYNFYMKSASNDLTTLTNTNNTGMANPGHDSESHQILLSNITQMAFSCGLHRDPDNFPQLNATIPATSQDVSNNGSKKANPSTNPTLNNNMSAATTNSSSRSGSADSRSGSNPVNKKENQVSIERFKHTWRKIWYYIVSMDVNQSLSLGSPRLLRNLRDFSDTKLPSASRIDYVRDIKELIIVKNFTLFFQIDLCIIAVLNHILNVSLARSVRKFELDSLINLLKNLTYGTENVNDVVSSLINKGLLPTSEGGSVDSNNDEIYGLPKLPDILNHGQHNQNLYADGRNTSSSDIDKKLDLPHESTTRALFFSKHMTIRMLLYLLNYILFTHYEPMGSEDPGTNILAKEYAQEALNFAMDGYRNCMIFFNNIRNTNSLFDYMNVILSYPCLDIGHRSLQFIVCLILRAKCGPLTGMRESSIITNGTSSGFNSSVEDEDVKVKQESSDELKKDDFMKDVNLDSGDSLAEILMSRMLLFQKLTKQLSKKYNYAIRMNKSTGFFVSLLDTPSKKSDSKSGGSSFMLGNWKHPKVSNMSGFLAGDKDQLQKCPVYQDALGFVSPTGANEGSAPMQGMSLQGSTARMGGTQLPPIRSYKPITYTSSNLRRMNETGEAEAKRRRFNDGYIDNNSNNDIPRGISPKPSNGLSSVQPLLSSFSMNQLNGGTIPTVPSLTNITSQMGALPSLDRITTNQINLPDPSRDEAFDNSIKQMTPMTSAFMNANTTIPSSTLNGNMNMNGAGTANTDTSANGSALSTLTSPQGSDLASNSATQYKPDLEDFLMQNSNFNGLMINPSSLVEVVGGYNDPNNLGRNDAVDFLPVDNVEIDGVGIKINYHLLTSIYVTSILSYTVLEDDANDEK
row,Sequence,PBM E-score
1,AACCGAGC,0.371
2,ATATATCA,0.0242
3,ACTAGGTC,-0.0578
4,AAGCGGAG,-0.0297
5,AACCAAGT,-0.152
6,ATTTCCAG,0.129
7,CCGGTGTC,0.301
8,CGTCCGAA,0.394
9,AAGTTTAT,0.145
10,CTATCGGA,0.452
11,AGCGGTAA,0.247
12,AAGGCAAA,-0.28
13,TGCGGAAA,0.213
14,GCAGCTTA,-0.171
15,ATTATCGA,-0.0673
16,AGGGATGA,-0.133
17,CACGGACC,0.341
18,CGGAAAAG,0.343
19,CGTTTTAA,-0.0609
20,ACTCCCGG,0.378
21,ACGGGCCG,0.29
22,GACCGGTA,0.243
23,AGCTGTGC,-0.224
24,CTTGGTAC,-0.213
25,ACCCATGC,-0.249

row,Sequence,PBM E-score
1,CATCCCCG,0.356
2,AAAGTCCG,0.446
3,AGGCTGTG,-0.019
4,ACCTCGCT,0.0563
5,GCGATAGA,0.223
6,ATATCGCG,0.314
7,AACGGACT,0.337
8,ATTCCGTG,0.294
9,GACGGAGA,0.318
10,CTCCGAAG,0.401
11,ATCACCGC,0.234
12,CCGGACAG,0.382
13,AGTATGCC,0.0174
14,CGGCCGTA,0.417
15,AGATAAGC,-0.0608
16,CCACTCCC,0.119
17,GGCCGCGA,0.0621
18,CTCCGATC,0.311
19,ATCCGGTA,0.357
20,AACGGAGC,0.241
21,ACCGGACA,0.411
22,ACCGTAAA,0.0865
23,GGGAGAAA,0.0441
24,CGGACGAA,0.431
25,GTTTTAGA,0.00012

row,Sequence,PBM E-score
1,CTCCGGAG,0.467
2,CCGATAAA,0.461
3,GGGAAATA,0.13
4,GTGTCCCA,0.0086
5,CCGACCGC,0.181
6,CCCGAAAG,0.298
7,GATTCTAC,-0.0077
8,ACTTCTGG,-0.297
9,CATTTAGG,-0.112
10,AGAGATGG,-0.0221
11,ACTTATCG,0.415
12,ACCGGTAC,0.334
13,GCCAATAA,-0.0084
14,CGGACCGA,0.423
15,AACGCCGC,0.355
16,TGCGAAAA,-0.00129
17,CTCCGAGA,0.376
18,CATTCAGA,-0.141
19,GCTCGATA,0.0192
20,ATATCCGA,0.463
21,AAGGACAG,-0.182
22,CTCCGTTA,0.367
23,ACAATCAT,-0.0714
24,CAGGACAA,0.0261
25,AGCCGGAT,0.418

row,Sequence,PBM E-score
1,ACTTCTAC,-0.119
2,GGGAATAA,0.396
3,GGGCGATA,0.179
4,TGCCGAAA,0.303
5,AGGAGTTC,-0.143
6,AAGCAGCT,-0.114
7,CGTGATAA,-0.0733
8,AACGGTAA,0.186
9,ATCATTCG,0.0233
10,CTAGAGAA,-0.207
11,AACCCTCA,-0.135
12,AGCCCGGG,0.36
13,GACCCAAA,-0.00261
14,CCCCGACA,0.302
15,AACGGCCG,0.405
16,ACGGGTAT,0.0846
17,CCGGGGCC,0.318
18,ACCGGTAG,0.228
19,GCGCCCGA,0.353
20,TCGGCCGA,0.48
21,AGGGTATA,0.254
22,CATTTCCC,0.162
23,TCATAGGA,-0.112
24,CGCGCGAC,0.2
25,CCCGAAAA,0.426

row,Sequence,PBM E-score
1,GGCCTCTA,-0.34
2,AAGTCCTA,0.0348
3,TAGTTTCA,-0.024
4,GAGCGGAA,0.248
5,AGATCCGC,0.263
6,GTCCCGAC,0.243
7,CTCTACAA,-0.178
8,CACCACAA,-0.117
9,GGATCGGA,0.384
10,CCGAGCCG,0.397
11,ATCTCGGC,0.379
12,CATTCCGG,0.322
13,ACCTCGTA,-0.0139
14,CTGACCGA,0.258
15,CCCGGAAC,0.31
16,AATCCGCA,0.247
17,ATTCCCTC,-0.083
18,AGCCGGTA,0.414
19,CACCGGCA,0.201
20,ACCGGATA,0.359
21,AGAGGAAT,-0.205
22,CGCCGCCG,0.276
23,ACGCCCGT,0.251
24,CGGTGATA,0.428
25,ATCGGAGC,0.396

row,Sequence,PBM E-score
1,ACGCACCT,-0.185
2,AACTTCTG,-0.205
3,CGCCGGCG,0.422
4,CCCGGACA,0.39
5,CCCGATCC,0.31
6,CGTTCCAG,-0.157
7,AGTTTCCC,-0.0919
8,AGTACCCG,0.1
9,ACCGCCGG,0.365
10,AATCCGAC,0.363
11,AGCGCCAT,-0.113
12,CATGTCCC,-0.054
13,CCTCGGCG,0.37
14,CGAAAAAC,0.169
15,ATCCTCTC,-0.186
16,GGGTCTTA,0.0728
17,ACCGGATC,0.296
18,GGGGGTAC,0.215
19,AAGCCGAC,0.298
20,CAAGTTCC,0.124
21,AACTCCGG,0.481
22,AGGAATTA,0.17
23,CCCCGGGG,0.388
24,AACCGATT,0.263
25,AGGAACTA,-0.0416

row,Sequence,PBM E-score
1,ATATCCGC,0.387
2,AAACTCCG,0.456
3,ACGGCAAC,-0.0151
4,AAACACCG,0.388
5,AGTGGAAC,0.0266
6,GTAACGCA,0.0607
7,ATGGTTTG,0.0601
8,ATCGCCGG,0.445
9,AATTACCC,0.0864
10,GGAAAACA,0.139
11,ACCGAGCT,0.294
12,ACAGTACA,-0.00621
13,CCGTTATC,0.385
14,GACCGAAC,0.347
15,GCCGGATA,0.426
16,ATTGTCCC,0.0458
17,ACGTCGGA,0.256
18,AATCCCAT,-0.107
19,ATAGCCGC,0.232
20,CTCCAAAC,-0.124
21,GTCCCGGA,0.343
22,ACGGACAA,0.335
23,AGAGATAA,0.00783
